Most compounds without a hit are left out; they make up all but 7.9% or so of the library.
HCV inhibitor: qHTS Assay for Inhibitors of Hepatitis C Virus (HCV); Huh7.5.1 HCVcc-Cre infection, luciferase reporter, 44 h; 340,000 tested, 3.4% active; Potency, µM (titrated, usually from 41.8 µM), for the others: at the top dose activity change, negative = inhibition, hits mostly inhibitors; active = well fitted inhibition curve with a large enough effect; inconclusive = small, poorly fitted or top-dose-only effect, or another doubt; inactive = no such curve, though single readings can be large or run the other way; note: potency is the fitted concentration of half-maximal effect
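Antiviral activity was scored by luciferase reporter output from cells infected with HCVcc-Cre (~0.5 moi) in presence of compound, 44 h infection period, cells seeded 1,000/well 4 h prior.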
MARV entry inh: qHTS for inhibitors of binding or entry into cells for Marburg Virus; Marburg virus pseudotyped entry inhibition, cell reporter; Potency, µM (doses to about 37.8 µM), for inactives: at the highest dose activity change, negative = inhibition, usual class: inhibitors; 300,000 tested, 1.8% active; calls by dose curve; tested in HEK293 cells; note: potency is the fitted concentration of half-maximal effect
Lassa entry inh: qHTS for Inhibitors of binding or entry into cells for Lassa Virus; Lassa virus pseudotype entry inhibition, cell reporter; Potency, µM (series often up to 37.9 µM), inactives show at the highest dose activity change, negative = inhibition, hits mostly inhibitors; 300,000 tested, 1.2% active; AID 540256, 2011; calls by dose curve; tested in HEK293 cells; note: potency is the fitted concentration of half-maximal effect; nearly all actives have a fitted effect of over 50% in size
HCMV antiviral: qHTS Assay for inhibitors of the human cytomegalovirus (HCMV); activity change, negative = inhibition, % at 57.5 µM; AID 1259415, 2018; HFF cells, HCMV-luciferase reporter, 72 h; hits give low values; 410,000 tested, 4.5% active; in the data active = activity change below about -60%; inconclusive = no clear call, values can overlap the other calls; inactive = above about -39%
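Cell-based, HFFs, 1000 cells/well, 16 h 37C; cpds in DMSO + HCMV-luc, MOI 1 PFU/cell; 72 h 37C; OneGlo luminescence after 5 min RT; norm. to buffer vs Salinomycin 10uM.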
FMDV antiviral: High Throughput Screening for Foot and Mouth Disease Virus Antivirals; FMDV antiviral cell-based qHTS; 410,000 tested, 1.2% active; Potency, µM (titrated, usually from 57.9 µM), without a hit: at the highest dose activity change, negative = inhibition, actives largely listed as inhibitors; calls by dose curve; tested in HEK293T cells; note: read-out not given here; potency is the fitted concentration of half-maximal effect; nearly all actives have a fitted effect of over 45% in size
The depositor's hits bear a star; ? = inconclusive; · = no result shown; ! = repeats disagree; [ ] = another dose, or the depositor's remark. % is set by controls: 0 for no effect and ±100 for the full control effect.

SMILES	HCV inhibitor	MARV entry inh	Lassa entry inh	HCMV antiviral	FMDV antiviral
CCc1c(-c2ccc(Cl)cc2)ncn1CCc1ccccc1OC	·	·	·	-23	·
COc1ccc(S(=O)(=O)N2N=C(c3cccc(NS(C)(=O)=O)c3)CC2c2ccco2)cc1 (configuration not stated)	0%	·	·	?	9%
O=C(CSc1ncnc2c1nnn2Cc1ccccc1F)N1CCN(c2ccccc2)CC1	5%	-8%	?	-16	35µM*
COc1ccccc1N1CCN(C(=O)c2ccc3c(c2)N(Cc2ccccc2)C(=O)c2ccccc2S3(=O)=O)CC1	·	8.9µM*	-23%[46.1 µM]	5	4%
O=C(COc1ccccc1-c1ccccc1)NCCN1C(=O)S/C(=C\c2cccnc2)C1=O	0%	-51%	-11%	-4	32µM*
C=CCn1c(O)c(C(CC)=Nc2ccc(N(CC)CC)cc2)c(=O)[nH]c1=O	?	-1%	3.3µM*	18	-20%
CCOc1cc(/C=N/Nc2nc(-c3cccc(S(=O)(=O)N4CCCC4)c3)cs2)ccc1O	10µM*	?	?	?	?
C=CCn1c(C)cc(C(=O)COC(=O)/C=C/c2ccc(OC)cc2)c1C	?	22%	-24%	15	1%
Cc1cccc(-n2ncc3c2CCCC3NC(=O)C2CCOCC2)c1C (configuration not stated)	22µM*	-29%	-9%	-38	0%
CCN(CC(=O)Nc1ccccc1C(F)(F)F)C(=O)c1ccc(=O)n(Cc2ccccc2)n1	-13%	-24%	-12%	?	0%
CCN1CCN(c2cc(C)c3cc(NC(=O)CCC(=O)Nc4ccc(OC)c(OC)c4)ccc3n2)CC1	-20%	·	·	20	-15%
Cc1cccc2cc(CN(Cc3cccnc3)C(=S)NCCCN(C)C)c(=O)[nH]c12	1%	2%[46.1 µM]	14%	-14	-16%
Cc1cccc(-c2nc3c(c(SCC(=O)N4CCOCC4)n2)Cc2c(CO)cnc(C)c2O3)c1	11µM*	?	?	·	-11%
O=C(COc1ccc(Cl)cc1)Nc1nc(-c2ccc(S(=O)(=O)N3CCOCC3)cc2)cs1	11µM*	?	?	-10	?
O=C1CC(c2ccc(OCCCCCOc3ccc(C4CC(=O)NC4=O)cc3)cc2)C(=O)N1 (configuration not stated)	?	?	?	-25	28µM*
C=CCNC(=S)Nc1cccc([N+](=O)[O-])c1	-4%	·	·	-90*	5%
CCS(=O)(=O)NCc1c(C)ncc2c1CCN(C(=O)c1ccc(F)cc1)C2	·	·	·	·	-15%
COc1cccc(CNC(=O)c2cc3oc4ccccc4c3n2C)c1OC	?	?	5.6µM*	-35	-1%
COc1cccc(NC(=O)c2ccc(S(=O)(=O)N3CCCC3)cc2)c1	1%	?	·	-27	-14%
Cc1cccc(S(=O)(=O)c2cn(Cc3ccccc3)c3cc(N4CCCCC4)c(F)cc3c2=O)c1	·	·	-17%[46.1 µM]	-22	8%
CC(C)(C)c1csc(NC(=O)c2ccc(Br)o2)n1	?	·	·	-32	2%
Nc1c(C(=O)Nc2ccc(Br)cc2)sc2nc(-c3ccco3)ccc12	?	-16%	?	-60*	?
O=C(COC(=O)CNC(=O)c1ccccc1)Nc1ccc2c(c1)OCO2	-19%	-7%[46.1 µM]	0%[46.1 µM]	-3	-6%
CCCCNS(=O)(=O)c1cc(-c2nn(C)c(=O)c3ccccc23)ccc1C	?	?	?	64	32%
CCC(=O)N1CCc2cc(S(=O)(=O)NCCC(=O)NCc3ccc(OC)cc3)ccc21	·	6%[46.1 µM]	20%[46.1 µM]	-3	-5%
SMILES	HCV inhibitor	MARV entry inh	Lassa entry inh	HCMV antiviral	FMDV antiviral
COc1cccc(-c2nc3c(c(SCC(=O)N4CCOCC4)n2)Cc2c(CO)cnc(C)c2O3)c1	11µM*	·	·	·	-8%
CCCCN1CCC[C@@H]1CNC(=O)c1cc(C#N)c2ccccc2c1OC	·	·	·	·	11%
C=C1CC2C(CCC3(C)C2CCC3(O)C(C)=O)C2(C)CCC(=O)C=C12 (configuration not stated)	-12%	?	5.6µM*	-79*	25µM*
CCOC(=O)C1=CCN(S(=O)(=O)c2ccccc2C)C1c1ccc(Cl)c(Cl)c1 (configuration not stated)	·	·	·	-76*	-22%
Cc1ccc(NC(=O)/C=C/c2ccc([N+](=O)[O-])s2)c(C)c1	?	?	?	-101*	13µM*
O=C(CSc1nnc(-c2cccnc2)n1Cc1ccco1)Nc1cccc(O)c1	24%	?	13%	2	-6%
CC(C)OC(=O)c1ccccc1C(=O)c1ccc(N)c([N+](=O)[O-])c1	-8%	-6%[46.1 µM]	5%[46.1 µM]	3	1%
Cc1ccc(C)c(NC(=O)c2ccccc2NS(=O)(=O)c2cc([N+](=O)[O-])ccc2C)c1	8.9µM*	4.1µM*	?	-87*	?
Cc1cn2c(=O)cc(COC(=O)c3ccc(NC(=O)COc4ccccc4F)cc3)nc2s1	·	·	-1%[46.1 µM]	24	-9%
CSc1ccccc1C(=O)N1CCN(c2cccc(Cl)c2)CC1	?	?	5.6µM*	48	-18%
Cc1ccc(NS(=O)(=O)c2cc(C(=O)Nc3cccc([N+](=O)[O-])c3)ccc2C)cc1	?	?	18µM*	-39	36%
CCc1ccc(/C=C(/C#N)c2nc(-c3ccc(C)cc3)cs2)cc1	·	2%[46.1 µM]	6%[46.1 µM]	-18	-20%
COc1ccc(Nc2ncc3c(n2)CC(c2ccc(C)cc2)CC3=O)cc1 (configuration not stated)	-21%	?	0.23µM*	2	7%
C/C(=N\Nc1nc(-c2ccccc2)cs1)c1cccs1	2.8µM*	?	?	38	0%
Cn1c(=O)c2c(ncn2CC(COCc2ccc(Cl)cc2)OCc2ccc(Cl)cc2)n(C)c1=O (configuration not stated)	?	7.9µM*	?	-12	?
CCCCCCCN1CCN=C1N(C)C	-26%	·	·	-37	-15%
CC(NC(=O)c1c2c(nc3ccccc13)C(=O)N(C1CCCCC1)C2)c1ccccc1 (configuration not stated)	·	·	?	11	-20%
CCN(Cc1ccccc1)c1ccc(/C=C(\C#N)c2ccccn2)cc1	-4%	-18%	18%	48	48%
CC(C)NC(=O)N(C)C[C@H]1Oc2c(NC(=O)C3CCCCC3)cccc2C(=O)N([C@H](C)CO)C[C@@H]1C	14%	·	·	19	49%
O=C(NNC(=O)c1c(F)cccc1F)c1ccccc1-n1cccc1	16%	0%[46.1 µM]	-1%[46.1 µM]	-28	-8%
Cc1ccc(-c2nc(-c3ccncc3)no2)cc1	?	?	?	64	-23%
COc1ccc(/C=C2\SC(=S)N(CCCC(=O)Nc3ccccn3)C2=O)cc1OC	?	-9%	0%	-99*	?
CC(C)(C)C1CCC(=NNc2nc3ccccc3[nH]2)CC1 (configuration not stated)	-19%	?	12%[46.1 µM]	-23	-14%
Cc1ccsc1/C=N/Nc1nc(=O)[nH]nc1C	?	?	18µM*	-7	7%
COc1cccc(NC(=O)Nc2cccc(-c3cn4cccnc4n3)c2)c1	·	15%[46.1 µM]	11%[46.1 µM]	-9	-23%
COc1ccc(C(=O)NC(=S)NNC(=O)c2ccc(NC(=O)C(C)C)cc2)cc1	16µM*	?	?	0	-3%
COc1ccccc1C(=O)NC(=S)/C=C1/N(C)c2ccccc2C1(C)C	?	14µM*	?	-92*	?
